Test [1] deals with Plasmodium falciparum Sir2 (PF13_0152, Sir2A). The test is described as follows: pfSir2 binders on small-molecule microarrays, primary screen, biochemical, small-molecule microarray, 635 nm fluorescence (AID 1098).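 Further: score merges spot fluorescence intensity with its signal-to-noise ratio.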 The settings on record: small-molecule microarray binding, fluorescence 635 nm; higher = more signal.
A short description of test [2]: small-molecule microarray binders of probe aDKK1, primary screen, biochemical, biotinylated probe, 635/667 nm fluorescence (AID 1099).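 Further: score merges 667nm spot fluorescence with signal to noise across triplicate slides.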 The conditions noted are these: higher = more signal.
Test [3] in a line: small-molecule microarray binders of probe aCHRDL2, primary screen, biochemical, biotinylated probe, 635/667 nm fluorescence (AID 1100). The conditions noted are these: higher = more signal.
Test [4] in a line: splicing luciferase reporter signal modulators, primary screen, spliceosome inhibition project, cell-based, HEK293, splice +/- reporter (AID 1101).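 Further: HEK293 cells carrying a splicing-competent luciferase reporter gene; test concentration not given here.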 The settings on record: luminescence, 24 h, higher = more signal, called active from +8 up or from −8 down. A general note: In a reporter assay the amount or activity of a reporter protein is the signal.
The target of test [5] is Fibroblast growth factor 10 (Homo sapiens) (UniProt O15520). Kind of test: FGF10 binders on small-molecule microarrays, primary screen, biochemical, small-molecule microarray, 635 nm fluorescence (AID 1102). The conditions noted are these: FGF10 binding, fluorescence 635 nm, higher = more signal.
Chain of Fibroblast growth factor 10 (Homo sapiens) (O15520 whole entry, looked up): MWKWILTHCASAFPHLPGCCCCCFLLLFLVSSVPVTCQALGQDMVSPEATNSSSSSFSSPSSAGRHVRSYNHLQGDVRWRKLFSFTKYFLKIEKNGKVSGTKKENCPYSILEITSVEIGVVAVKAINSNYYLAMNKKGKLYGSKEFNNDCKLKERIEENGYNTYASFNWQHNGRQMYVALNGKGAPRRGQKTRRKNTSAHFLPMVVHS
Test [6] has as its system glycogen synthase kinase-3 (GSK3A per assay name; protocol says GSK3B). Kind of test: GSK3 binders on small-molecule microarrays, primary screen, biochemical, small-molecule microarray, 635 nm fluorescence, GSK3A (AID 1103). Further: the record names both GSK3A and GSK3B. The settings on record: small-molecule microarray binding, fluorescence 635 nm; higher = more signal.
Test [7] has as its target Epidermal growth factor receptor (Homo sapiens) (UniProt P00533). The test is described as follows: EGFR binders on small-molecule microarrays, primary screen, biochemical, small-molecule microarray, 635 nm fluorescence (AID 1104).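 Further: score merges 667 nm emission intensity with spot signal to noise over triplicate slides.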 The settings on record: EGFR binding, higher = more signal.
In test [8] the target is Follistatin-related protein 3 (Homo sapiens) (UniProt O95633). The test is described as follows: FSTL3 binders on small-molecule microarrays, primary screen, biochemical, small-molecule microarray, 635 nm fluorescence (AID 1105).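 Further: score merges emission near 667 nm and signal to noise per printed spot across three slides.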 The settings on record: FSTL3 binding, higher = more signal.
Chain of Follistatin-related protein 3 (Homo sapiens) (O95633 whole entry, looked up): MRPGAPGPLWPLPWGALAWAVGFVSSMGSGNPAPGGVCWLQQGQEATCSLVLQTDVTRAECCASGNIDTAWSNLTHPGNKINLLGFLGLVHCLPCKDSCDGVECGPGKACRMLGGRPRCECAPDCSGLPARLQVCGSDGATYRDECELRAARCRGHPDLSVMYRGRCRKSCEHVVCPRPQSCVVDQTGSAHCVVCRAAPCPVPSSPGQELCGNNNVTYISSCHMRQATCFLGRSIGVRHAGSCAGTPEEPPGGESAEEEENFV
The target of test [9] is Dickkopf-related protein 1 (Homo sapiens) (UniProt O94907). The test is described as follows: DKK1 binders on small-molecule microarrays, primary screen, biochemical, small-molecule microarray, 635 nm fluorescence scan (AID 1106).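 Further: score merges emission near 667 nm with signal to noise over three replicate slides.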 The conditions noted are these: DKK1 binding, higher = more signal.
Chain of Dickkopf-related protein 1 (Homo sapiens) (O94907 whole entry, looked up): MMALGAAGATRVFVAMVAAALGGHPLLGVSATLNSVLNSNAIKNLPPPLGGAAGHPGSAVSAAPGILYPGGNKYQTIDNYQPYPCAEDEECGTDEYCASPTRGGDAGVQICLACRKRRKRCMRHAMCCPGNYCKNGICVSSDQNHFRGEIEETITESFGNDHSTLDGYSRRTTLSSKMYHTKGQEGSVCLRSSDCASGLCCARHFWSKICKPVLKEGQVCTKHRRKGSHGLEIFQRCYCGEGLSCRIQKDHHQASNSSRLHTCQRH
Test [10] has as its system Inhibin beta A chain (activin A). The test is described as follows: INHBA (activin A) binders on microarrays, primary screen, biochemical, small-molecule microarray, 635 nm fluorescence scan (AID 1107).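 Further: mouse activin A protein probed at 4.33 µg/mL on printed slides; score merges bound-protein fluorescence near 667 nm with spot signal-to-noise.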 The settings on record: small-molecule microarray binding, higher = more signal.
In test [11] the test system is Human papillomavirus type 1a protein E7 (residues 44-93). Kind of test: HPV1a E7 fragment binders on microarrays, primary screen, biochemical, small-molecule microarray, residues 44-93, 635 nm fluorescence (AID 1108).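 Further: E7 fragment applied at 1 µg/mL in TBST for 1 h at 4 C; score combines spot fluorescence with its signal to noise ratio.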 The conditions noted are these: small-molecule microarray binding, fluorescence 635 nm; higher = more signal.
Test [12] in a line: modulators of HCV replicon luciferase signal, primary screen, HCV replication inhibitor project, Huh7 cells, luciferase reporter (AID 1109).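 Further: huh7 hepatoma cells harbouring a luciferase neomycin HCV replicon reporter; luciferase luminescence as measure of HCV replicon replication; test concentration not given here.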 The settings on record: 48 h, higher = more signal. (In general: Replicon systems follow genome replication, usually without infectious particles.)
For test [13], the target named is Left-right determination factor 2 (Homo sapiens) (UniProt O00292). Kind of test: LEFTY2 binders on small-molecule microarrays, primary screen, biochemical, small-molecule microarray, 635 nm fluorescence scan (AID 1110). The settings on record: LEFTY2 binding, higher = more signal.
Chain of Left-right determination factor 2 (Homo sapiens) (O00292 whole entry, looked up): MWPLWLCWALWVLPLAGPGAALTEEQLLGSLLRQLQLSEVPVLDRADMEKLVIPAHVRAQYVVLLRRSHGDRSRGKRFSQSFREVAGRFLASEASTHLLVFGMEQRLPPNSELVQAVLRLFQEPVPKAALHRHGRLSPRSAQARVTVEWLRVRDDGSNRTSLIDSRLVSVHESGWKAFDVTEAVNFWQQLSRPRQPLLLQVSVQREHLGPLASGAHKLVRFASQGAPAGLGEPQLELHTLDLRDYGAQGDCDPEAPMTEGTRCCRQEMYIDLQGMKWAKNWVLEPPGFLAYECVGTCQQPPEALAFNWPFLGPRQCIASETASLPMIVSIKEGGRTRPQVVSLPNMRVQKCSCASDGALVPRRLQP
The target in test [14] is Calmodulin-1 (Homo sapiens) (UniProt P0DP23). Kind of test: CALM1 binders on microarrays, EGTA buffer, profiling panel, biochemical, small-molecule microarray, Cy5-labelled CALM1 (AID 1111).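 Further: labelled calmodulin applied in Tris saline Tween buffer holding calcium plus EGTA and DTT.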 The settings on record: Cy5-CALM1 binding fluorescence, higher = more signal.
Test [15] shares this target. The test is described as follows: calcium-bound CALM1 binders on microarrays, profiling panel, artefact control for SMM control-protein annotation, biochemical, small-molecule microarray, Cy5-labelled CALM1, plus calcium (AID 1112).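 Further: score merges spot fluorescence with signal to noise from triplicate slides.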 The conditions noted are these: Cy5-CALM1 binding fluorescence, higher = more signal.
The nature of test [16]: small-molecule microarray binders of probe aWnt5a, primary screen, biochemical, biotinylated probe, 635/667 nm fluorescence (AID 1113).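 Further: score merges 667 nm fluorescence intensity with signal-to-noise per printed feature.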 The conditions noted are these: higher = more signal.
Test [17] in a line: small-molecule microarray binders of probe aShh, primary screen, biochemical, biotinylated probe, 635/667 nm fluorescence (AID 1114).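 Further: probe is biotin-labelled aShh protein from a stem cell growth factor screen; measures binding of labelled protein to compounds printed on the slide; score merges feature fluorescence at 667 nm with signal-to-noise.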 The conditions noted are these: higher = more signal.
Test [18] is described as follows: small-molecule microarray binders of probe aNog, primary screen, biochemical, biotinylated probe, 635/667 nm fluorescence (AID 1115).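 Further: probe is biotinylated aNog protein used at 0.15 µg/mL for 1 h at 4 C; z-score combines 667 nm fluorescence of each spot with its signal to noise.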 The settings on record: higher = more signal.
Test [19] has as its target Torsin-1A-interacting protein 1 (Homo sapiens) (UniProt Q5JTV8). Kind of test: LAP1 binders from COS7 cell lysate, primary screen, small-molecule microarray, 635/667 nm fluorescence (AID 1116). The settings on record: COS7-hLAP1 lysate binding, 635 nm fluorescence, higher = more signal.
Test [20] has as its target Alpha-bungarotoxin (Bungarus multicinctus) (UniProt P60615). The test is described as follows: alpha-bungarotoxin binders on microarray, profiling panel, artefact control for SMM control protein annotation, biochemical, small-molecule microarray, Alexa647 label, 635/667 nm fluorescence (AID 1117). The conditions noted are these: alpha-BTX-A647 binding fluorescence, higher = more signal.

Molecules are shown by their SMILES. Active and inactive are the calls of the source.

Chain of Torsin-1A-interacting protein 1 (Homo sapiens) (Q5JTV8 whole entry, looked up): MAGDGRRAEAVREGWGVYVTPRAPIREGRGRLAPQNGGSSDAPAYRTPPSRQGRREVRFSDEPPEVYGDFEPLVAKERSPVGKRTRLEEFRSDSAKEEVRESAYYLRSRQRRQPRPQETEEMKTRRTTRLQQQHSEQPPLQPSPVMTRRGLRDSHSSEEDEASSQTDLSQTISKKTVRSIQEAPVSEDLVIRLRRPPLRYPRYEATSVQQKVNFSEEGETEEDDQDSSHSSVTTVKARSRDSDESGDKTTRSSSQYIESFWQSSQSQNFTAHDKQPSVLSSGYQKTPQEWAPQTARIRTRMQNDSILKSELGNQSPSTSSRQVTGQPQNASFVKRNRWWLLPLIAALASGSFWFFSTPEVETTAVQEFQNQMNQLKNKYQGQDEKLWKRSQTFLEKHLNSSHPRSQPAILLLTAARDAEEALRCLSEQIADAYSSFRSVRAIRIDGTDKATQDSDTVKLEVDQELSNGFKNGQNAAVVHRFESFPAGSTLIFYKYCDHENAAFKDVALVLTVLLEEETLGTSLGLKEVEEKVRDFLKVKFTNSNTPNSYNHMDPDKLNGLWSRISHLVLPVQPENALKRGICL
Chain of Alpha-bungarotoxin (Bungarus multicinctus) (P60615 whole entry, looked up): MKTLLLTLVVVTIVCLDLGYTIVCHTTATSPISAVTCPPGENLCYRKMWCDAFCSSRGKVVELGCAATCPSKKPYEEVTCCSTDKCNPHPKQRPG
Chain of Epidermal growth factor receptor (Homo sapiens) (P00533 whole entry, looked up): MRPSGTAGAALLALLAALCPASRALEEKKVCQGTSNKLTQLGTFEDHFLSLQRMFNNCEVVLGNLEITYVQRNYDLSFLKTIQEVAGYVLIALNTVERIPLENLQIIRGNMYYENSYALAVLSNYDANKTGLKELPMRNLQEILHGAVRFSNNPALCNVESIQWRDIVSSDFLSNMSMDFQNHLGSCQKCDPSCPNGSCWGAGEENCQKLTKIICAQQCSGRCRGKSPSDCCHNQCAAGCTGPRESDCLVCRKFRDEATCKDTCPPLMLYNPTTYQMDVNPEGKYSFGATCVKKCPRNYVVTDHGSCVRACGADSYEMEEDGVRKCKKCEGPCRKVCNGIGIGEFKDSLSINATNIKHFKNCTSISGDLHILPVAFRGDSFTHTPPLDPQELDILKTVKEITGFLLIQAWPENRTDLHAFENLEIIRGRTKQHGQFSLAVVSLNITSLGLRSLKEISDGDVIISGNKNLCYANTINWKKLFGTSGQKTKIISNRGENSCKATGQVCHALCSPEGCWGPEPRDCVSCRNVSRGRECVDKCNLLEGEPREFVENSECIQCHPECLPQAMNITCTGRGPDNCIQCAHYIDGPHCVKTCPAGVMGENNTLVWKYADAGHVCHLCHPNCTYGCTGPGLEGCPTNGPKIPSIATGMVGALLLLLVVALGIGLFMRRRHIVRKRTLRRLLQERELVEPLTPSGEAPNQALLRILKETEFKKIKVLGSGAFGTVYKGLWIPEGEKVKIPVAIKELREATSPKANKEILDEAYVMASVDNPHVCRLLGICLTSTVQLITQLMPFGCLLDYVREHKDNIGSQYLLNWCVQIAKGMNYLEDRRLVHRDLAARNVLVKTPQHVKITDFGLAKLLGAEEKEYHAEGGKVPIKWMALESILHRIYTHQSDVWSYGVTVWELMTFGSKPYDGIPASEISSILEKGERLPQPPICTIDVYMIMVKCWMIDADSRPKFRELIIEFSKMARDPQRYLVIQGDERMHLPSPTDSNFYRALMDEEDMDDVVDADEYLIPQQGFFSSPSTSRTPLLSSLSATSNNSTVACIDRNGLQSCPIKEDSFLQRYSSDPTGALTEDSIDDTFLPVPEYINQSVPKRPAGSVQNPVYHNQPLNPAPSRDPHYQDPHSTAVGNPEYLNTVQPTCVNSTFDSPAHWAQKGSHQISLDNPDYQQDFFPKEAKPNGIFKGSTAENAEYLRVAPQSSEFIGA

With `COCCOC(=O)N1C(=O)[C@@]2(c3cc(C#CC4(O)CCCCCC4)ccc31)[C@H](C(=O)N1CCCCCCC1)[C@H]1C(=O)O[C@H](c3ccccc3)[C@H](c3ccccc3)N1[C@@H]2c1ccccc1OCCO`, the composite z-score came to 1.6 in test [1]; 1.56 in test [2]; 1.44 in test [3]; 0.933 in test [5]; 1.32 in [6]; 0.75 in [7]. Further, the composite z-score came to 1.46 in test [8]; 1.18 in test [9]; 1.63 in [10]; 1.42 in test [11]; 0.487 in [13]; 1.79 in test [14]. Besides, the composite z-score in [15] stood at 1.22; in test [16], 0.265; in [17], 0.906; in [18] it was 2.36; in test [19], 1.62; in [20], 1.49. Moreover, the z-score was 0.0811 (inactive) in test [4] and -1.61 in test [12].
For `COc1ccc([Si](C)(C)[C@H]2[C@H](CCn3cc(CCO)nn3)O[C@@]3(C(=O)N(Cc4ccc(N5CCOC5=O)cc4)c4ccccc43)[C@@H]2C)cc1`, the composite z-score in test [1] is 1.51; in [2] it was -0.0848; in test [3], 0.236; in test [5], 0.209; in test [6] it was 0.625; in test [7], -0.0252. For the same compound, the composite z-score in test [8] is 0.642; in test [9] it was 0.141; in test [10], 0.766; in test [11] it was 0.469; in test [13], -0.129; in [14] it was 0.122. The composite z-score was 0.0117 in [15]; -0.124 in test [16]; 0.0469 in test [17]; 0.0581 in test [18]; 1.03 in test [19]; 1.27 in test [20]. Further, the results for the z-score in [4] and in test [12] were -0.188 (inactive) and -4.2, respectively.
On to `CC(C)NC(=O)[C@@H]1c2ccccc2C(=O)N(Cc2ccccc2Cl)[C@H]1c1ccc(CO)cc1`, for which the composite z-score in test [1] is 0.284; in test [2] it was 0.0098; in [3] it was 0.448; in test [5] it was -0.584; in test [6], 0.0016; in test [7], -0.903. Besides, the composite z-score was -0.398 in [8]; -0.645 in test [9]; 0.365 in test [10]; 1.17 in [11]; -0.998 in [13]; -0.0984 in [14]. The composite z-score in test [15] is 0.29; in test [16], -0.13; in test [17], -0.0769; in test [18] it was 0.139; in test [19] it was 1.25; in test [20], -0.436. The figures for the z-score in [4] and in [12] were 0.62 (inactive) and -0.657, respectively.
Take `COCCOC(=O)N1C(=O)[C@@]2(c3cc(C#CCC(C(=O)OC)C(=O)OC)ccc31)[C@H](C(=O)N1CCCCCCC1)[C@H]1C(=O)O[C@H](c3ccccc3)[C@H](c3ccccc3)N1[C@@H]2c1ccc(OCCO)cc1`: the composite z-score in test [1] worked out at 1.74; in [2] it was 2.72; in [3], 1.65; in test [5], 1.45; in test [6], 1.35; in test [7], 1.76. The composite z-score in test [8] amounted to 1.65; in test [9] it was 2.25; in test [10], 1.62; in test [11] it was 1.49; in [13], 1.33; in test [14], 2.48. Moreover, the composite z-score worked out at 1.67 in test [15]; 1.21 in [16]; 1.19 in test [17]; 3.01 in [18]; 4.31 in test [19]; 3.31 in test [20]. Also, the z-score in test [4] is 0.161 (inactive); in [12] it was -0.981.
As to `COc1ccc(C#Cc2ccc3c(c2)[C@]2(C(=O)N3)[C@H](C(=O)NC[C@H](O)c3ccccc3)[C@H]3C(=O)O[C@H](c4ccccc4)[C@H](c4ccccc4)N3[C@@H]2c2ccccc2OCCO)cc1`, the composite z-score in [1] stood at 1.74; in [2], 0.408; in test [3], 0.334; in test [5], 0.877; in [6], 1.19; in [7], 0.186. Further, the composite z-score was 1.16 in test [8]; 0.169 in test [9]; -0.0953 in [10]; 0.272 in [11]; 0.5 in [13]; 1.08 in [14]. Also, the composite z-score in [15] is 0.243; in test [16], 0.0229; in [17] it was 0.232; in [18] it was 0.325; in test [19], 0.967; in [20] it was 1.22. The z-score in test [4] was -0.955 (inactive); in test [12] it was -2.86.

For the origin of these results see PubChem BioAssay.
